Values joined by “and” are separate entries in the source; they are usually repeats but may differ in a detail not shown here. Identical values can stand only once.
Biological target: Vascular endothelial growth factor receptor 1 (Homo sapiens) (UniProt P17948)
Settings: at 0.1 µM

Chain of Vascular endothelial growth factor receptor 1 (Homo sapiens) (P17948 whole entry): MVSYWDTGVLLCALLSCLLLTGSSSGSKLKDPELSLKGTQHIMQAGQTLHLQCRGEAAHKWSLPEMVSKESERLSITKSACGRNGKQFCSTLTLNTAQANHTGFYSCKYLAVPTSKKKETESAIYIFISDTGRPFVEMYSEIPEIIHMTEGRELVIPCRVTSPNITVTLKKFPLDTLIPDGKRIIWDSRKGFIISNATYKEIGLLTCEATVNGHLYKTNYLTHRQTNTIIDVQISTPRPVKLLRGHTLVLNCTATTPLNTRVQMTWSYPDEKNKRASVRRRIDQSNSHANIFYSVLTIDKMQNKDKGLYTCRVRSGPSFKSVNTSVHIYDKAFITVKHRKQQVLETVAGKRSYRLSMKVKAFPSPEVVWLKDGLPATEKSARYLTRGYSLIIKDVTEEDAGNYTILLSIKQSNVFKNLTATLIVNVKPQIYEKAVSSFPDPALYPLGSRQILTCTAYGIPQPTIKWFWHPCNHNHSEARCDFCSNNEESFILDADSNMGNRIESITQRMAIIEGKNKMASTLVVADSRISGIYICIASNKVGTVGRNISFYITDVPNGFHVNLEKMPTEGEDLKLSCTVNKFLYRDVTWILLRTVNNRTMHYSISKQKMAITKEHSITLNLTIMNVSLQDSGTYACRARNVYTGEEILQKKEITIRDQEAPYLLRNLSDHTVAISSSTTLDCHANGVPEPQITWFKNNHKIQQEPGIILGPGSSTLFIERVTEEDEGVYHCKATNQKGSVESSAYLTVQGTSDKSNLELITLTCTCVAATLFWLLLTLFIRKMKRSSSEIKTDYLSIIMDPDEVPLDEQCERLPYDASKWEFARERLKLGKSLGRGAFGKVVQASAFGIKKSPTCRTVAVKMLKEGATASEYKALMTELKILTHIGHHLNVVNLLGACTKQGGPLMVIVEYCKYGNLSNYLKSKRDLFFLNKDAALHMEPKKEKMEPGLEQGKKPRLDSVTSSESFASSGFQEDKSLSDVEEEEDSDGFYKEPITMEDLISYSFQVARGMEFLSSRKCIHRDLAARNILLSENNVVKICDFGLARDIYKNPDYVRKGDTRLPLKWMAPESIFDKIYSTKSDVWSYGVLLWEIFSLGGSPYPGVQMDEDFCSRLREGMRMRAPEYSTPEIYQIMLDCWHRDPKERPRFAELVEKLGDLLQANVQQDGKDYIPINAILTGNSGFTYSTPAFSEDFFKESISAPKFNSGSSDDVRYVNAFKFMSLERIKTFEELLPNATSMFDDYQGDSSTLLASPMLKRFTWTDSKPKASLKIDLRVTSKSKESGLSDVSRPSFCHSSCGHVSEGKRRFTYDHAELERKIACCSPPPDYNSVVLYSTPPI

Structure (SMILES)	inhibition
CNC(=O)c1cncc(/C=C/c2ccccc2C)c1	1.31%
N#Cc1cccc(Nc2ncc(-c3ccccc3)o2)c1	2.46%
CCN1CCC(C(=O)Nc2n[nH]c3nnc(-c4cccc(F)c4F)cc23)CC1	0.76%
Nc1nonc1-c1nc2cnccc2n1C1CC1	2.44% and 2.46%
O=C1Nc2ccccc2/C1=C1\CCc2cc(O)ccc21	12.7%
Fc1ccc(Nc2nccc(-c3c(-c4ccc(C(F)(F)F)cc4)nn4ncccc34)n2)cc1F	1.95%
CCS(=O)(=O)c1ccc(OC)c(Nc2ncc(-c3cccc(F)c3)o2)c1	14.2%
OCCCNc1nccc(-c2c(-c3ccc(F)cc3)nn3cc(C(F)(F)F)ccc23)n1	1.4%
CN(c1ccc(NC(=O)NCCN2CCOCC2)cc1)c1ccnc(Nc2ccc(CS(C)(=O)=O)cc2)n1	13.6%
Nc1nccc(-c2c(-c3ccc(F)cc3)ncn2C2CCNCC2)n1	-0.52% and 1.63%
CC1(C)CC(n2cnc(-c3ccc(F)cc3)c2-c2ccnc(N)n2)CC(C)(C)N1	1.16%
Cn1c(-c2nonc2N)nc2cnccc21	1.36%
COc1ccc2ncn(-c3cc(O[C@H](C)c4ccccc4C(F)(F)F)c(C(N)=O)s3)c2c1	-2.14%
Cc1c2ccc(N(C)c3ccnc(Nc4cccc(S(N)(=O)=O)c4)n3)cc2nn1C	52.8%
CNC(=O)c1ncccc1Nc1nc(Nc2cc3c(cc2OC)CCCN3C(=O)CN(C)C)nc2[nH]ccc12	0.02%
COC(=O)Nc1nc2cc(Oc3ccc(NC(=O)Nc4ccccc4)cc3)ccc2[nH]1	16.5%

Biological target: Vascular endothelial growth factor receptor 1 (Homo sapiens) (UniProt P17948)
Settings: at 1 µM

Structure (SMILES)	inhibition
CC1=C(C(=O)Nc2ccc3[nH]nc(C)c3c2)C(c2ccc(C(F)(F)F)cc2)CC(=O)N1 (centres undefined)	5.46%
COc1cc(N2CCN(C(C)C)CC2)ccc1Nc1nc(Nc2cccc3ncccc23)c2cc[nH]c2n1	0.56%
COc1cc(Nc2ncc(-c3ccccc3)o2)cc(OC)c1	18.8%
COc1cccc(Nc2nccc(-c3cnn4ncccc34)n2)c1	25.1%
O=C(Nc1n[nH]c2nnc(-c3cccnc3)cc12)C1CC1	0.07%
CN1CCN(Cc2ccc(-c3cc4ncnc(Nc5ccc(OCc6cccc(F)c6)c(Cl)c5)c4s3)o2)CC1	3.76% and 1.58%
CCCNc1cccc(-n2ncc3c(N/N=C/c4ccncc4)ncnc32)c1	19.7%
CS(=O)(=O)Nc1ccc(-c2ccc3c(NC(=O)C4CC4)n[nH]c3c2)cc1	3.04%
COc1cccc(-n2ncc3c(N/N=C/c4ccc(C(=O)NCCN(C)C)cc4)ncnc32)c1	37.3%
O=C(O[C@H]1CN[C@H](C#Cc2cc3ncnc(Nc4ccc(OCc5cccc(F)c5)c(Cl)c4)c3s2)C1)N1CCOCC1	-0.14%
O=C(O[C@H]1CN[C@H](C#Cc2cc3ncnc(Nc4ccc5c(cnn5Cc5ccccc5)c4)c3s2)C1)N1CCOCC1	0.04%
CCn1c(-c2nonc2N)nc2cncc(C(=O)NCCNC)c21	3.5%
O=C(O[C@H]1CN[C@H](C#Cc2cc3ncnc(Nc4ccc5c(ccn5Cc5cc(F)ccc5F)c4)c3s2)C1)N1CCOCC1	-0.89%
c1ccc(-c2n[nH]cc2-c2ccnc(-c3ccc(OCCn4ccnc4)cc3)c2)nc1	29.5%
COc1cc2c(cc1Nc1nc(Nc3cccc(F)c3C(N)=O)c3cc[nH]c3n1)N(C(=O)CN1CCN(C(C)C)CC1)CC2	1.09%
CNC(=O)c1cncc(/C=C/c2ccccc2C)c1	0.49%
N#Cc1cccc(Nc2ncc(-c3ccccc3)o2)c1	9.52%
CCN1CCC(C(=O)Nc2n[nH]c3nnc(-c4cccc(F)c4F)cc23)CC1	1.26%
Nc1nonc1-c1nc2cnccc2n1C1CC1	7.3% and 7.59%
O=C1Nc2ccccc2/C1=C1\CCc2cc(O)ccc21	25.7%
Fc1ccc(Nc2nccc(-c3c(-c4ccc(C(F)(F)F)cc4)nn4ncccc34)n2)cc1F	4.12%
CCS(=O)(=O)c1ccc(OC)c(Nc2ncc(-c3cccc(F)c3)o2)c1	55.3%
OCCCNc1nccc(-c2c(-c3ccc(F)cc3)nn3cc(C(F)(F)F)ccc23)n1	3.41%
CN(c1ccc(NC(=O)NCCN2CCOCC2)cc1)c1ccnc(Nc2ccc(CS(C)(=O)=O)cc2)n1	30.7%
Nc1nccc(-c2c(-c3ccc(F)cc3)ncn2C2CCNCC2)n1	-0.59% and 2.14%
CC1(C)CC(n2cnc(-c3ccc(F)cc3)c2-c2ccnc(N)n2)CC(C)(C)N1	1.59%
Cn1c(-c2nonc2N)nc2cnccc21	1.68%
COc1ccc2ncn(-c3cc(O[C@H](C)c4ccccc4C(F)(F)F)c(C(N)=O)s3)c2c1	1.15%

— ChEMBL document CHEMBL1961873, “Compounds: GSK PKIS; Assays: Nanosyn kinase panel” (2012)
